FMDV inh = antivirals against foot and mouth disease virus; FMDV antiviral cell-based qHTS; 1.2% of 410,000 active; Potency, µM (series often up to 57.9 µM), without a hit: at the top dose activity change, negative = inhibition, hits mostly inhibitors; AID 1159524; calls by dose curve; tested in HEK293T cells; note: read-out not given here; potency is the fitted concentration of half-maximal effect; % is set by controls: 0 for no effect and ±100 for the full control effect; nearly all actives have a fitted effect of over 45% in size
Shiga inhibitor = Shiga toxin inhibition; inhibition, % at 38.7 µM; 9.2% of 290,000 active; Vero cells, Shiga toxin protein synthesis inhibition reporter; in the data active = inhibition mostly above about 28%, no sharp cut-off; inactive = mostly below about 43%; note: 0% is about no effect
LASV entry inh = blocks Lassa virus binding to or entry into cells | Lassa virus pseudotype entry inhibition, cell reporter | Potency, µM (doses to about 37.9 µM), inactives show top-dose activity change, negative = inhibition, actives largely listed as inhibitors | 1.2% of 300,000 active | AID 540256; calls by dose curve; tested in HEK293 cells; note: potency is the fitted concentration of half-maximal effect; % is set by controls: 0 for no effect and ±100 for the full control effect; nearly all actives have a fitted effect of over 50% in size
Marburg entry inh = Marburg virus entry inhibition | Marburg virus pseudotyped entry inhibition, cell reporter | Potency, µM (highest dose often 37.8 µM), for the others: at the top dose activity change, negative = inhibition, most hits filed as inhibitors | 1.8% of 300,000 active | AID 540276; calls by dose curve; tested in HEK293 cells; note: potency is the fitted concentration of half-maximal effect; % is set by controls: 0 for no effect and ±100 for the full control effect
HCV inh = blocks hepatitis C virus; Huh7.5.1 HCVcc-Cre infection, luciferase reporter, 44 h; 3.4% of 340,000 active; AID 651820; Potency, µM (series often up to 41.8 µM), for the others: at the top dose activity change, negative = inhibition, actives largely listed as inhibitors; active = well fitted inhibition curve with a large enough effect; inconclusive = small, poorly fitted or top-dose-only effect, or another doubt; inactive = no such curve, though single readings can be large or run the other way; note: potency is the fitted concentration of half-maximal effect; % is set by controls: 0 for no effect and ±100 for the full control effect
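Infectious HCV cell culture screen: compound-treated cells (1,000/well, pre-plated 4 h) are infected with HCVcc-Cre at roughly 0.5 moi and grown 44 h. Infection is quantified by luciferase signal after 15 min substrate incubation at room temperature.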
Cycloheximide cs = counter-screen hit for Shiga toxin inhibitors, cycloheximide | 12% of 300,000 active | max response, % | cell reporter, cycloheximide protein synthesis inhibition counterscreen; in the data active = max response mostly above about 13%, no sharp cut-off; inactive = mostly below about 14%; note: read at 38.3 µM for the half of the compounds with a filed dose; 0% is about no effect
Active calls of the source: *; ? = inconclusive; / = no result shown; [ ] = another dose, or the depositor's remark. Shown are actives, neighbours in structure and some others; about 13% of the full set was active somewhere.

SMILES | FMDV inh | Shiga inhibitor | LASV entry inh | Marburg entry inh | HCV inh | Cycloheximide cs
Cc1ccc(NC(=O)NNC(=O)c2cc3ccccc3cc2O)cc1C | -19% | -7 | / | / | 13% | 2
CCOC(=O)c1c(NC(=O)CSC2=NN3CCCC(=O)N=C3S2)sc2c1CCCCC2 | -45% | -6 | 19% | 2% | 8.9µM* | 7
CCN(Cc1ccccc1)C(=O)c1cccs1 | -15% | / | / | / | / | /
Cc1cc(C)n2nc(SCC(=O)N(Cc3ccccc3)C3CCS(=O)(=O)C3)nc2n1 (stereo not drawn) | -10% | -14 | -1% | ? | -1% | -3
Cc1cccc(OCC(=O)Nc2sc3c(c2C#N)CCC3)c1 | / | 60* | 17% | 30% | ? | 21*
Cc1ccc(CNC(=O)CCC2CCCN(Cc3cccc4cccnc34)C2)o1 (stereo not drawn) | -3% | -6 | 4% | 2%[46.1 µM] | -17% | 5
COc1ccc(CN(C(=S)Nc2ccccc2)C2CC(=O)N(c3ccc(F)cc3)C2=O)cc1 (stereo not drawn) | 5% | 35 | -11% | ? | 6% | 31*
Cc1cnc(C(=O)N(CCCn2ccnc2)C2C(=O)Nc3ccccc3N=C2c2ccccc2)cn1 (stereo not drawn) | -14% | / | / | / | / | /
COc1cccc2cc(C(=O)CS(=O)(=O)c3ccc(Cl)cc3)c(=O)oc12 | 0% | 2 | / | / | 7% | -4
O=C(C1CC(=O)N(C2CCCCC2)C1)N1CCC2(CC1)OCCO2 (stereo not drawn) | 0% | 32 | 9% | 9% | 8% | 13*
CC(C)(C)c1ccc(OCC(=O)N2CCCCCC2)c(Br)c1 | 26% | 120* | ? | 1%[46.1 µM] | 11% | 43*
CC(=O)N1CCCc2cc(S(=O)(=O)N3CCCC(C(=O)N4CCN(c5ccccc5)CC4)C3)ccc21 (stereo not drawn) | 18µM* | -18 | -20%[46.1 µM] | / | 11µM* | 4
Cc1nn(-c2ccccc2)c(N2CCCC2)c1/C=N/NC(=O)c1cc(-c2cccnc2)nc2ccccc12 | -11% | -12 | ? | ? | 14µM* | -4
COc1cc(OC)c(C(=O)Nc2ccc3ccccc3c2)cc1OC | 65% | 107* | -2% | -4% | -25% | 43*
COc1ccc(NC(=O)Nc2ccc(F)cc2)cn1 | 33% | 34* | / | / | -3% | 29*
O=C(Nc1ccc(C(F)(F)F)cc1)c1ccccc1 | 52% | / | / | / | -2% | /
CCC(C)c1ccccc1NC(=O)C1CCCO1 (stereo not drawn) | 6% | 2 | 0% | 10% | 14% | -2
Cc1cc2oc(=O)cc(CN3CCCCC3C)c2cc1C(C)C (stereo not drawn) | -28% | -5 | ? | -26%[46.1 µM] | 13µM* | -2
CC(NC(=O)COC(=O)C12CC3CC(CC(Br)(C3)C1)C2)c1ccccc1 (stereo not drawn) | -12% | / | 4%[46.1 µM] | 6%[46.1 µM] | 10% | /
COc1ccccc1NC(=O)/C=C1\SCC(=O)N1C | -5% | 12 | 18%[46.1 µM] | -28%[46.1 µM] | 1% | 8
CCOc1ccc(S(=O)(=O)NCc2ccncc2)cc1NC(=O)c1ccccc1 | -11% | / | ? | 3.5µM* | 1.8µM* | /
CCCN1C(=O)c2ccccc2NC1c1cc(OC)c(OC)c(OC)c1 (stereo not drawn) | -6% | -6 | -21% | -13% | 15% | -2
Cc1nc(/C=C/c2ccccc2)cc(/C=C/c2ccccc2)n1 | 31% | 63* | 1% | 2% | -1% | 30*
CCOC(=O)Nc1ccc2c(c1)N(C(=O)CCN(CC)CC)c1ccccc1CC2 | 1% | / | / | / | 4% | -2
O=C(c1ccccc1)c1ccc[nH]1 | 9% | / | 2%[46.1 µM] | -3%[46.1 µM] | 14% | /
COc1ccccc1NCC(=O)NNCC(=O)Nc1ccc(F)c(Cl)c1 | -4% | -5 | 2% | 21%[46.1 µM] | 7% | -2
COc1cc(N=CC2=C(O)c3ccccc3C2=O)cc(OC)c1 | 39% | 64* | 21% | ? | 24% | 20*
Cn1nnnc1SCc1nc2scc(-c3ccc(Cl)cc3)c2c(=O)[nH]1 | -19% | 16 | / | / | ? | 2
COC(=O)C(=Cc1ccc(OCc2ccc([N+](=O)[O-])cc2)c(OC)c1)C(=O)OC | ? | 42* | ? | ? | 7% | 24*

Screening data from PubChem BioAssay.
